Among the data in ChEMBL document CHEMBL3433997, “St. Jude Leishmania screening dataset” (2016) are inhibition values, retold here.

The experiment deals with Solute carrier family 2, facilitated glucose transporter member 1 (Homo sapiens) (UniProt P11166). Briefly: ST_JUDE_LEISH: Cytotoxicity at 2uM final concentration against transgenic Leishmania Mexicana promastigotes LmGLUT1 that are glucose transport deficient and complemented with the human glucose transporter GLUT1. Activity is measured by DNA content using SYBR green in vitro. In kind it is functional.
Solute carrier family 2, facilitated glucose transporter member 1 (Homo sapiens), sequence (P11166 whole entry): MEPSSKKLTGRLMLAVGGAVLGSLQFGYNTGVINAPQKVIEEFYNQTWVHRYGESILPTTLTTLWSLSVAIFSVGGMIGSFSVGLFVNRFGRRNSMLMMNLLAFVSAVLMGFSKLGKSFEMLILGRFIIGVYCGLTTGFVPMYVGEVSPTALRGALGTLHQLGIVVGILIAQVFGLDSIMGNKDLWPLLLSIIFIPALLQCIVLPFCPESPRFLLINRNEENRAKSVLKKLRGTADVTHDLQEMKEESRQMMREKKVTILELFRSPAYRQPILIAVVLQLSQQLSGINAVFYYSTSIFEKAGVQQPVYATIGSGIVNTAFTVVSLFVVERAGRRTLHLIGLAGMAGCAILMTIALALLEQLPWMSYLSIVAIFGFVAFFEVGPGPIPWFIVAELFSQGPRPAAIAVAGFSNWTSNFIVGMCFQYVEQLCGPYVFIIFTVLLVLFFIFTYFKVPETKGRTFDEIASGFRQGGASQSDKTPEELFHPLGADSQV
With `N=c1n(CCN2CCCCC2)c2ccccc2n1CC(O)c1cccc(Br)c1` (stereo not given), the inhibition (as a rule, the relative decrease from the control value, in per cent) came out at 3.65%.

On to `O=C(Nc1cc(C(F)(F)F)ccc1N1CCOCC1)C(Cl)(Cl)Cl`, for which the inhibition came out at 10.4%.

As to `COc1ccccc1-c1cccc(CNC2CCN(CC3Cn4c(=O)ccc5ccc(F)c3c54)CC2)c1` (stereo not given), the inhibition is 15%.

Regarding `CN1CCN(c2ccc(CNc3ccc4ncc(-c5ccc(OC(F)(F)F)cc5)n4n3)cc2)CC1`, the inhibition was -2.29%.

As to `CC(C)CNc1nc(N)nc2ccc3c(ccn3CC(C)C)c12`, the inhibition was determined as 1.7%.

Take `N#CCCN1CCN(Cc2cccc(-c3ccc(-c4nc5ccccc5[nH]4)cc3)c2)CC1`: the inhibition is 2.32%.

For `O=C(Nc1ccc(OC2CCN(Cc3ccccc3)CC2)c(Cl)c1)c1ccco1`, the inhibition was 8.6%.

Take `Cc1cc(N(C)C)nc(Nc2ccc(NC(=O)CCc3ccccc3)cc2)n1`: the inhibition worked out at 3.05%.

Regarding `Fc1ccc2[nH]ccc(=NN=Cc3ccccc3Cl)c2c1`, the inhibition is -0.64%.

`c1cc(CN2CCCCC2)cc(-c2ccc(-c3nc4ccccc4[nH]3)cc2)c1`: the inhibition was -0.4%.

For `CCCCCCOc1ccc(C(=O)NCCCC2CCCN(CCCCCNC(=O)C=Cc3ccc(Cl)c(Cl)c3)C2)cc1` (stereo not given), the inhibition is -0.52%.

Take `COc1ccccc1CN1CCC(NC(=O)c2ccc(-c3ccc(N(C)C)cc3)s2)CC1`: the inhibition came out at 9.96%.

In the case of `CN1CCCN(Cc2ccc(-c3ccc(NC(=O)c4ccc(Cl)cc4)cc3)cc2)CC1`, the inhibition was determined as 63.1%.

For the molecule `Fc1cc(Cl)ccc1Nc1ccnc2cc(-c3ccc(CN4CCCCC4)o3)ccc12`, the inhibition was determined as 2.55%.

Turning to `CN(C)CCCOC(=O)c1cc2cc(-c3ccccc3)ccc2n1S(=O)(=O)Cc1ccccc1`, the inhibition turned out to be 5.88%.

For the molecule `Nc1nc(N)c2c(Oc3cccnc3)cccc2n1`, the inhibition was 0.1%.

`CC(C)(C)SC1SC(SC(C)(C)C)C(OC(=O)c2ccccc2)C(OC(=O)c2ccccc2)C1OC(=O)c1ccccc1` (stereo not given): the inhibition was -0.52%.

Turning to `N=C(N)Nc1nccc(NCc2ccccc2)n1`, the inhibition is -2.64%.

With `COc1ccc2nccc([C@@H](O)CN3CCC(NCc4ccc5nsnc5c4)CC3)c2c1`, the inhibition amounted to 0.12%.

In the case of `CN(/N=C/C=C/c1ccc(Cl)cc1)c1nc(NCCc2ccc(O)cc2)nc(N2CCNCC2)n1`, the inhibition was -0.76%.

With `CC(C)c1ccc(NC(=O)c2ccc(C(=O)NC3CCN(CC4CCCCC4)C3)cc2)cc1` (stereo not given), the inhibition worked out at 3.72%.

Consider `N=C(N)NCC=C(c1ccccc1)c1ccccc1`, for which the inhibition was 8.32%.

For the molecule `CCC1CCc2cc(N)cc(-c3nc4c(c(C)nn4CC)c(=O)[nH]3)c2O1` (stereo not given), the inhibition was 5.2%.

Regarding `CN(C)Cc1ccc(-c2ccc3c(Nc4ccc(Oc5ccccn5)cc4)ccnc3c2)o1`, the inhibition turned out to be 0.08%.

Take `Cc1cc(C(=O)CN2C(=O)NC3(CCCc4ccccc43)C2=O)c(C)n1Cc1ccc(F)cc1` (stereo not given): the inhibition came to 2.81%.

Turning to `CN1CCC(NCc2ccc(-c3ccc(S(=O)(=O)NCc4ccccc4)s3)cc2)CC1`, the inhibition is 6.58%.

Regarding `C[C@H](NC(=O)c1c(CN2CCC(NC(=O)CC(C)(C)C)CC2)c(-c2cccs2)nc2ccccc12)C1CCCCC1`, the inhibition was 2.07%.

Regarding `COCCOc1cccc(CN2CCC(c3cc4nc(C)cc(C(F)(F)F)n4n3)C2)c1` (stereo not given), the inhibition was -2.12%.

Regarding `O=C(NCCc1ccccc1)N(Cc1ccccc1-c1cccc(CNC2CCCC2)c1)C1CCN(Cc2ccccc2)CC1`, the inhibition is 8.2%.

`COc1ccc(-c2csc3nc(C)nc(Cl)c23)cc1OC`: the inhibition is -0.82%.

In the case of `CCCc1cc(Cc2cnc(N)nc2N)cc2c1OC(C)C2C` (stereo not given), the inhibition was determined as 8.26%.

In the case of `COc1ccc(-c2cccc(NC(=O)c3cccc(C#N)c3)c2)cc1CN(C)CCN(C)C`, the inhibition worked out at 1.23%.

For the molecule `CCNCc1cccc(-c2ccc3ccnc(N)c3c2)c1`, the inhibition worked out at 4.49%.

As for `COc1c(C)cc(I)cc1CNCCCNc1cc(=O)c2ccccc2[nH]1`, the inhibition came out at 0.43%.

With `CCN(CC)CCCNC(=O)/C(=C/C=C/c1cc2cc(Cl)c(Cl)cc2[nH]1)OC`, the inhibition was found to be 7.56%.

Regarding `COc1ccc2nc3cc(Cl)ccc3c(N)c2c1`, the inhibition worked out at 15.8%.

In the case of `CCOC(=O)C(NC(=O)Cc1ccccc1)C(C)C` (stereo not given), the inhibition is -2.58%.

Regarding `CC(C)(C)OC(=O)N[C@@H](Cc1ccccc1)C(=O)Nc1cccc(-c2cccc(NC(=O)[C@H](Cc3ccccc3)NC(=O)OC(C)(C)C)c2)c1`, the inhibition was 0.62%.

Turning to `Cc1ccc(C)c(CN2CCC(CNC(=O)c3cc4ccc5cccnc5c4[nH]3)CC2)c1`, the inhibition is 0.51%.

For the molecule `Cc1cc(N/N=C/c2ccccc2[N+](=O)[O-])c2cc(F)ccc2n1`, the inhibition amounted to 2.14%.
